Laboratory results: PubChem BioAssay (NCI)
The panel holds about 83,000 compounds, 20% with a hit somewhere; the sample as a whole holds those more often.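 The test compound was applied at a single concentration to cells in 96-well plates for 48 hours, and percent growth was recorded.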 Unmarked numbers belong to inactive results. The source made the active and inactive calls. Rule for the calls: active = growth percent below 10; inactive = the rest.

What was measured:
Test in all cases: NCI-60 one-dose screen, 48 h (100 = growth as untreated, 0 = no growth, -100 = all killed)
Settings in all cases: 10 µM
[1] = test system: HCT-15 colon
[2] = test system: HT29 colon
[3] = test system: SNB-75 CNS
[4] = test system: SNB-19 CNS
[5] = test system: U251 CNS
[6] = test system: PC-3 prostate
[7] = test system: SK-MEL-5 melanoma
[8] = test system: UACC-62 melanoma
[9] = test system: LOX IMVI melanoma
[10] = test system: SK-MEL-28 melanoma

| Compound | growth [1] | growth [2] | growth [3] | growth [4] | growth [5] | growth [6] | growth [7] | growth [8] | growth [9] | growth [10] |
| --- | --- | --- | --- | --- | --- | --- | --- | --- | --- | --- |
| COc1cc(C2=Nc3c/c(=C\c4c(O)[nH]c5ccc(Cl)cc45)ccc3=N2)cc(OC)c1OC | 24.8% | -73.3% (active) | 50.1% | -30.9% (active) | -90.6% (active) | 21.7% | -92.2% (active) | 31.8% | 2.31% (active) | -35.7% (active) |
| C/C(=N\NC(=O)c1sc(=S)n(C)c1N)c1cc2ccccc2o1 | 48% | 36.6% | 53% | 89.9% | 56.5% | 45.5% | 43.1% | 71.3% | 25.6% | 71.8% |
| Cc1ccc([P+](Cc2ccc([N+](=O)[O-])cc2)(c2ccc(C)cc2)c2ccc(C)cc2)cc1 | 96.7% | 23.1% | 30.9% | 57.6% | 39.6% | 38.7% | -12.4% (active) | -0.637% (active) | 32.4% | 28.4% |
| CC(=O)OC1Oc2ccccc2-c2oc(=O)c(-c3cc(=O)oc4cc(O)ccc34)cc21 (stereo not given) | 80.8% | 86.9% | 76% | 95% | 89.6% | 75.9% | 80.1% | 84.9% | 83.8% | 111% |
| Nc1nc(SCC#CCCl)c2[nH]cnc2n1 | 45.1% | 53.9% | 63% | 57.1% | 43.8% | 62.6% | 29.5% | 44% | 27.8% | 72.8% |
| N=C(N)c1ccc(-c2ccc(-c3ccccc3)s2)s1 | -36.4% (active) | -70.1% (active) | -6.07% (active) | 10% | -74.6% (active) | -26% (active) | 14.5% | -84.9% (active) | -69.2% (active) | -95.9% (active) |
| COc1cc(C(c2c[nH]c3ccccc23)N2CCCC2)ccc1OCc1ccccc1 (stereo not given) | 77.1% | 78.5% | 41.3% | 87.5% | 86% | 55.1% | 75.6% | 60.9% | 68.9% | 98% |
| Cc1ccc(C)c(S(=O)(=O)NC2c3ccccc3Oc3ccccc32)c1 | 94% | 88.8% | 91% | 102% | 92.1% | 89% | 101% | 95.1% | 94.1% | 106% |
| COc1ccc(/C(CS(=O)(=O)c2ccccc2)=N\O)cc1 | 99.4% | 106% | 87% | 101% | 93.9% | 104% | 95.8% | 95.1% | 111% | 100% |
| Cc1cc(C)c2c(Nc3ncnc4c3sc3nc(C)cc(C)c34)n[nH]c2n1 | 93.2% | 102% | 94.4% | 95.8% | 99.4% | 88.4% | 99.1% | 95.4% | 95.5% | 94.5% |
| COc1ccc(Nc2nc(NCc3ccccc3)c3ccccc3n2)cc1 | 72.4% | 49% | -33% (active) | 14.4% | 32.9% | 57.3% | 63.9% | 65.3% | 46.8% | 67.7% |
| Oc1cc(O)c(Br)cc1Br | 101% | 98.1% | 95.7% | 102% | 99.7% | 87.9% | 97.7% | 101% | 94% | 111% |
| Cc1ccccc1C1=N[C@@H](Cc2ccccc2)C(=O)c2c(nc3ccccn23)N1 | 100% | 115% | 70.8% | 109% | 100% | 89.4% | 103% | 103% | 91.7% | 113% |
| CC(C)c1[nH]nc2c(NCc3ccc(-c4ccccn4)cc3)nc(SCCN)nc12 | 7.24% (active) | -24.2% (active) | -78.5% (active) | 12.2% | 5.64% (active) | -0.489% (active) | -38.6% (active) | -10.2% (active) | -18.5% (active) | -13.8% (active) |
